# Values joined by “and” are separate entries in the source; they are usually repeats but may differ in a detail not shown here. Equal values may be shown once. About 2,000 (36%) of roughly 5,500 compounds were called active. About 18% were inconclusive and are not listed. Rule as the data show it: active = normalized growth mostly below about 0.91 (no sharp cut-off); inconclusive = no clear call, values can overlap the other calls; inactive = mostly above about 0.92. The list shows a part of the results.
# Assay: chemical genetic growth profiling, strain panel (AID 1159580);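 also: tested at 20 µM; growth read once vehicle control cultures reached saturation at 30 °C; 1 = growth at the plate median or of vehicle wells; lower values mean less growth of the strain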
# Settings: S. cerevisiae deletion strains, growth OD
structure (smiles),measurement,setting,value
COc1ccc(-c2cc(=O)c3c(OC(C)=O)cc(OC(C)=O)cc3o2)cc1,normalized growth,"locus YAL013W, strain DEP1, stronger effect = lower value",0.955 (inactive)
same,normalized growth,"locus YAL021C, strain ccr4, stronger effect = lower value",0.947 (inactive)
same,normalized growth,"locus YAL026C, strain drs2, stronger effect = lower value",1.01 (inactive)
same,normalized growth,"locus YAL030W, strain snc1, stronger effect = lower value",0.99 (inactive)
same,normalized growth,"locus YBL061C, strain skt5, stronger effect = lower value",0.974 (inactive)
same,normalized growth,"locus YBR009C, strain hhf1, stronger effect = lower value",0.972 (inactive)
same,normalized growth,"locus YBR021W, strain FUR4, stronger effect = lower value",0.916 (inactive)
same,normalized growth,"locus YBR023C, strain chs3, stronger effect = lower value",0.972 (inactive)
same,normalized growth,"locus YBR171W, strain sec66, stronger effect = lower value",0.996 (inactive)
same,normalized growth,"locus YBR229C, strain ROT2, stronger effect = lower value",0.982 (inactive)
same,normalized growth,"locus YBR231C, strain swc5, stronger effect = lower value",0.922 (inactive)
same,normalized growth,"locus YBR279W, strain paf1, stronger effect = lower value",0.988 (inactive)
same,normalized growth,"locus YCL011C, strain gbp2, stronger effect = lower value",0.989 (inactive)
same,normalized growth,"locus YCL016C, strain dcc1, stronger effect = lower value",0.991 (inactive)
same,normalized growth,"locus YCL029C, strain bik1, stronger effect = lower value",0.958 (inactive)
same,normalized growth,"locus YCL061C, strain MRC1, stronger effect = lower value",0.989 (inactive)
same,normalized growth,"locus YCL069W, strain vba3, stronger effect = lower value",0.983 (inactive)
same,normalized growth,"locus YCR088W, strain abp1, stronger effect = lower value",0.996 (inactive)
same,normalized growth,"locus YDL005C, strain med2, stronger effect = lower value",0.991 (inactive)
same,normalized growth,"locus YDL035C, strain GPR1, stronger effect = lower value",0.975 (inactive)
same,normalized growth,"locus YDL040C, strain nat1, stronger effect = lower value",0.986 (inactive)
same,normalized growth,"locus YDL074C, strain BRE1, stronger effect = lower value",0.861 (inactive)
same,normalized growth,"locus YDL101C, strain DUN1, stronger effect = lower value",0.958 (inactive)
same,normalized growth,"locus YDL134C, strain PPH21, stronger effect = lower value",0.956 (inactive)
same,normalized growth,"locus YDL185W, strain tfp1, stronger effect = lower value",0.93 (inactive)
same,normalized growth,"locus YDL192W, strain arf1, stronger effect = lower value",0.965 (inactive)
same,normalized growth,"locus YDR001C, strain nth1, stronger effect = lower value",0.987 (inactive)
same,normalized growth,"locus YDR069C, strain doa4, stronger effect = lower value",0.981 (inactive)
same,normalized growth,"locus YDR101C, strain arx1, stronger effect = lower value",1 (inactive)
same,normalized growth,"locus YDR137W, strain rgp1, stronger effect = lower value",0.934 (inactive)
same,normalized growth,"locus YDR150W, strain NUM1, stronger effect = lower value",0.976 (inactive)
same,normalized growth,"locus YDR159W, strain sac3, stronger effect = lower value",0.974 (inactive)
same,normalized growth,"locus YDR162C, strain NBP2, stronger effect = lower value",0.948 (inactive)
same,normalized growth,"locus YDR195W, strain ref2",1 (inactive)
same,normalized growth,"locus YDR297W, strain sur2, stronger effect = lower value",0.98 (inactive)
same,normalized growth,"locus YDR318W, strain mcm21, stronger effect = lower value",0.936 (inactive)
same,normalized growth,"locus YDR334W, strain swr1, stronger effect = lower value",0.987 (inactive)
same,normalized growth,"locus YDR335W, strain msn5, stronger effect = lower value",0.995 (inactive)
same,normalized growth,"locus YDR388W, stronger effect = lower value",0.973 (inactive)
same,normalized growth,"locus YDR392W, strain spt3, stronger effect = lower value",0.646 (active)
same,normalized growth,"locus YDR502C, strain sam2, stronger effect = lower value",0.94 (inactive)
same,normalized growth,"locus YEL003W, strain gim4, stronger effect = lower value",0.968 (inactive)
same,normalized growth,"locus YEL037C, strain rad23, stronger effect = lower value",1 (inactive)
same,normalized growth,"locus YEL061C, strain CIN8 (second series), stronger effect = lower value",0.991 (inactive)
same,normalized growth,"locus YEL061C, strain CIN8, stronger effect = lower value",0.982 (inactive)
same,normalized growth,"locus YER015W, strain faa2, stronger effect = lower value",0.97 (inactive)
same,normalized growth,"locus YER016W, strain bim1, stronger effect = lower value",0.991 (inactive)
same,normalized growth,"locus YER110C, stronger effect = lower value",0.95 (inactive)
same,normalized growth,"locus YER111C, strain swi4, stronger effect = lower value",1 (inactive)
same,normalized growth,"locus YER155C, strain BEM2 (second series), stronger effect = lower value",0.846 (active)
same,normalized growth,"locus YER155C, strain BEM2, stronger effect = lower value",0.942 (inactive)
same,normalized growth,"locus YER167W, strain BCK2, stronger effect = lower value",0.993 (inactive)
same,normalized growth,"locus YFR010W, strain ubp6, stronger effect = lower value",1 (inactive)
same,normalized growth,"locus YGL078C, strain dbp3, stronger effect = lower value",0.961 (inactive)
same,normalized growth,"locus YGL086W, strain mad1, stronger effect = lower value",0.976 (inactive)
same,normalized growth,"locus YGL167C, strain pmr1, stronger effect = lower value",0.992 (inactive)
same,normalized growth,"locus YGL173C, strain kem1, stronger effect = lower value",0.982 (inactive)
same,normalized growth,"locus YGL227W, strain vid30, stronger effect = lower value",0.98 (inactive)
same,normalized growth,"locus YGL240W, strain doc1, stronger effect = lower value",0.985 (inactive)
same,normalized growth,"locus YGL248W, strain PDE1, stronger effect = lower value",0.935 (inactive)
same,normalized growth,"locus YGL253W, strain hxk2, stronger effect = lower value",0.97 (inactive)
same,normalized growth,"locus YGR135W, strain pre9, stronger effect = lower value",0.905 (inactive)
same,normalized growth,"locus YGR252W, strain gcn5, stronger effect = lower value",0.86 (inactive)
same,normalized growth,"locus YHR013C, strain ard1, stronger effect = lower value",0.968 (inactive)
same,normalized growth,"locus YHR027C, strain rpn1, stronger effect = lower value",0.991 (inactive)
same,normalized growth,"locus YHR030C, strain SLT2, stronger effect = lower value",0.972 (inactive) and 0.893 (inactive)
same,normalized growth,"locus YHR079C, strain IRE1 (second series), stronger effect = lower value",0.972 (inactive)
same,normalized growth,"locus YHR079C, strain IRE1, stronger effect = lower value",0.864 (inactive)
same,normalized growth,"locus YHR094C, strain hxt1, stronger effect = lower value",0.97 (inactive)
same,normalized growth,"locus YHR129C, strain ARP1, stronger effect = lower value",0.938 (inactive)
same,normalized growth,"locus YHR142W, strain chs7, stronger effect = lower value",0.951 (inactive)
same,normalized growth,"locus YHR200W, strain rpn10, stronger effect = lower value",0.959 (inactive)
same,normalized growth,"locus YIL066C, strain RNR3, stronger effect = lower value",0.994 (inactive)
same,normalized growth,"locus YIL073C, strain SPO22, stronger effect = lower value",0.852 (inactive)
same,normalized growth,"locus YIL125W, strain kgd1, stronger effect = lower value",0.991 (inactive)
same,normalized growth,"locus YIR030C, strain dcg1, stronger effect = lower value",0.955 (inactive)
same,normalized growth,"locus YJL092W, strain hpr5, stronger effect = lower value",1 (inactive)
same,normalized growth,"locus YJL095W, strain BCK1 (second series), stronger effect = lower value",0.992 (inactive)
same,normalized growth,"locus YJL095W, strain BCK1, stronger effect = lower value",0.884 (inactive) and 0.878 (active)
same,normalized growth,"locus YJL115W, strain asf1, stronger effect = lower value",0.989 (inactive)
same,normalized growth,"locus YJL129C, strain trk1, stronger effect = lower value",0.937 (inactive)
same,normalized growth,"locus YJL134W, strain LCB3, stronger effect = lower value",0.979 (inactive)
same,normalized growth,"locus YJL154C, strain vps35, stronger effect = lower value",0.997 (inactive)
same,normalized growth,"locus YJL164C, strain tpk1, stronger effect = lower value",0.98 (inactive)
same,normalized growth,"locus YJL166W, strain qcr8, stronger effect = lower value",0.953 (inactive)
same,normalized growth,"locus YJL168C, strain set2, stronger effect = lower value",0.97 (inactive)
same,normalized growth,"locus YJL187C, strain SWE1 (second series), stronger effect = lower value",0.927 (inactive)
same,normalized growth,"locus YJL187C, strain SWE1, stronger effect = lower value",1.01 (inactive)
same,normalized growth,"locus YJR043C, strain POL32, stronger effect = lower value",0.974 (inactive)
